# Data from a collection of fitness landscapes (doi:10.1126/science.1257360).
# The full ranking holds about 140,000 sequences; the median of “enrichment ratio after two sorts for PhoP signalling” is about 0, and the highest 2% start at about 11. The sample holds the highest values, similar sequences and a random draw of the others, so the mix is not that of the screen.
# B1: PhoQ; a variant is named by its letters at X, in order, P23837 (parent)
# chain: MKKLLRLFFPLSLRVRFLLATAAVVLVLSLAYGMVALIGYSVSFDKTTFRLLRGESNLFYTLAKWENNKLHVELPENIDKQSPTMTLIYDENGQLLWAQRDVPWLMKMIQPDWLKSNGFHEIEADVNDTSLLLSGDHSIQQQLQEVREDDDDAEMTHSVAVNVYPATSRMPKLTIVVVDTIPVELKSSYMVWSWFIYVLSANLLLVIPLLWVAAWWSLRPIEALAKEVRELEEHNRELLNPATTRELTSLVRNLNRLLKSERERYDKYRTTLTDLTHSLKTPLXXLQXXLRSLRSEKMSVSDAEPVMLEQISRISQQIGYYLHRASMRGGTLLSRELHPVAPLLDNLTSALNKVYQRKGVNISLDISPEISFVGEQNDFVEVMGNVLDNACKYCLEFVEISARQTDEHLYIVVEDDGPGIPLSKREVIFDRGQRVDTLRPGQGVGLAVAREITEQYEGKIVAGESMLGGARMEVIFGRQHSAPKDE
# Variants of: B1
# Experiment: enrichment ratio after two sorts for PhoP signalling (ratio (wild type AVST 3.29)); higher = more functional
# Conditions: with PhoP (E. coli)
row,Variant,enrichment ratio
1,LYIW,≤ 0.25
2,VRDS,≤ 0.25
3,TKMI,38.2
4,AKMD,≤ 0.25
5,TKMG,7.64
6,ADFA,≤ 0.25
7,TDMI,27.6
8,AKMI,12.8
9,TDFA,≤ 0.25
10,PTMI,≤ 0.25
11,LTMI,0.673
12,AIMI,5.72
13,AYMI,0.272
14,ADMI,12.7
15,LVPL,≤ 0.25
16,PNNY,≤ 0.25
17,WLFH,≤ 0.25
18,PLHT,≤ 0.25
19,QAAQ,≤ 0.25
20,EGTK,≤ 0.25
21,APAS,≤ 0.25
22,ALRD,≤ 0.25
23,ATYI,≤ 0.25
24,KDMK,≤ 0.25
25,ALMD,≤ 0.25

row,Variant,enrichment ratio
1,ALMG,6.08
2,ATMI,19.9
3,ALMI,17.6
4,TDMK,11.7
5,ATPA,≤ 0.25
6,LTMK,≤ 0.25
7,NVRS,≤ 0.25
8,HGKV,≤ 0.25
9,KGKP,≤ 0.25
10,NFLN,0.688
11,AFWR,≤ 0.25
12,ASLF,12.2
13,ASFM,6.83
14,ASNS,≤ 0.25
15,KSLF,≤ 0.25
16,ADLV,8.2
17,ASHK,≤ 0.25
18,ASLM,15.3
19,NSLF,≤ 0.25
20,VRLC,≤ 0.25
21,ASTS,9.85
22,ASLV,18.7
23,ASLC,16.7
24,NIYP,≤ 0.25
25,LAFW,≤ 0.25

row,Variant,enrichment ratio
1,YYWT,≤ 0.25
2,ASLL,19.9
3,VRLL,≤ 0.25
4,ASLK,8.78
5,ASTK,≤ 0.25
6,ASDK,≤ 0.25
7,ASTI,13.9
8,ASTQ,3.55
9,ASLS,10.2
10,ASLI,12.7
11,ASWI,2.59
12,ASLA,14.6
13,FNCT,≤ 0.25
14,VWPK,≤ 0.25
15,EMQV,≤ 0.25
16,RTWK,≤ 0.25
17,KHEA,≤ 0.25
18,EWFR,≤ 0.25
19,KSMT,≤ 0.25
20,KSLY,≤ 0.25
21,ASNY,≤ 0.25
22,ASFT,1.36
23,ASLY,13.9
24,ASMT,12
25,ASLT,11.9

row,Variant,enrichment ratio
1,ASNT,≤ 0.25
2,KHPW,≤ 0.25
3,MQFI,0.491
4,WDYP,≤ 0.25
5,ATVW,3.56
6,WCCW,≤ 0.25
7,MLYM,8.36
8,KCYN,≤ 0.25
9,MLYN,1.73
10,MCYN,11.3
11,MCYM,14.1
12,KCYM,≤ 0.25
13,QGPI,≤ 0.25
14,VQSP,≤ 0.25
15,FRQT,≤ 0.25
16,YETN,≤ 0.25
17,ACGR,≤ 0.25
18,ACSM,13.2
19,ACSK,4.64
20,ACSF,13.3
21,GKCK,≤ 0.25
22,TDGP,≤ 0.25
23,RGGM,≤ 0.25
24,NMRS,≤ 0.25
25,NMSA,≤ 0.25

row,Variant,enrichment ratio
1,HPHS,≤ 0.25
2,PTQE,≤ 0.25
3,KMQE,≤ 0.25
4,YTQE,≤ 0.25
5,TKQE,16.5
6,GGQE,≤ 0.25
7,TIQC,0.791
8,TGQE,24.5
9,TQQE,44.9
10,LAQE,≤ 0.25
11,TIQE,15.1
12,AIQE,≤ 0.25
13,RNQE,≤ 0.25
14,YCTL,0.295
15,YAID,≤ 0.25
16,WAIW,≤ 0.25
17,TIAS,11.1
18,HPPD,≤ 0.25
19,HRCR,≤ 0.25
20,RAAD,≤ 0.25
21,GWLP,≤ 0.25
22,FRVC,≤ 0.25
23,SQQE,≤ 0.25
24,SNQE,18.7
25,SLQE,≤ 0.25

row,Variant,enrichment ratio
1,KSQE,≤ 0.25
2,TLQE,11.7
3,KAQE,≤ 0.25
4,RSER,≤ 0.25
5,WLMW,≤ 0.25
6,YVFS,≤ 0.25
7,GCFM,≤ 0.25
8,EFLK,≤ 0.25
9,TFAG,2.03
10,PFLG,≤ 0.25
11,TFLG,11.8
12,TFTG,13.3
13,WILG,≤ 0.25
14,TFFG,≤ 0.25
15,VSRM,≤ 0.25
16,TEYG,1.95
17,TAFP,0.47
18,NAGI,≤ 0.25
19,TAGI,13.1
20,LQQQ,≤ 0.25
21,KAGI,≤ 0.25
22,TAQQ,32.8
23,YTNC,≤ 0.25
24,SRQY,≤ 0.25
25,YTNY,≤ 0.25

row,Variant,enrichment ratio
1,TTNS,3.5
2,STNY,14.2
3,TTYY,2.55
4,TTNY,25.4
5,SQFA,≤ 0.25
6,HVQK,≤ 0.25
7,PLIG,≤ 0.25
8,VDHE,≤ 0.25
9,TMGF,13.3
10,THGF,8.21
11,TGGF,15
12,KCGF,≤ 0.25
13,WITF,≤ 0.25
14,NVTF,≤ 0.25
15,CFGF,≤ 0.25
16,TMHF,1.51
17,AHGF,≤ 0.25
18,VHGF,≤ 0.25
19,AIGF,11.6
20,TMTF,11.5
21,WAVD,≤ 0.25
22,HSRC,≤ 0.25
23,RGHS,≤ 0.25
24,VKVV,≤ 0.25
25,MFSR,≤ 0.25

row,Variant,enrichment ratio
1,LVPR,≤ 0.25
2,GRNL,≤ 0.25
3,YHIC,≤ 0.25
4,PQKS,≤ 0.25
5,SIVS,4.88
6,EYGF,≤ 0.25
7,NVGF,≤ 0.25
8,TNHF,≤ 0.25
9,TVHF,≤ 0.25
10,SLGF,10.1
11,EEGF,≤ 0.25
12,TLGF,12.8
13,MNGF,3.05
14,TVGF,18.5
15,PLGF,≤ 0.25
16,TNGF,15.9
17,EIGF,17.3
18,EVNL,≤ 0.25
19,TCLE,≤ 0.25
20,KQLE,≤ 0.25
